Records with an inconclusive call do not appear. Where a call stands in place of a potency, no number is given. Active and inactive are the calls of the source. Calls come from the whole dose curve; as a rule, active = well fitted inhibition curve with a large enough effect; inconclusive = small, poorly fitted or top-dose-only effect; inactive = no such curve, though single readings can be large or run the other way.
Potency is the fitted concentration of half-maximal effect.

The first experiment in a line: BET inhibitor-based combinations targeting novel dependencies in MECOM-rearranged (r) AML: MV-4-11 cell line (AID 2202233). Note: nearly all actives have a fitted effect of over 45% in size. Particulars: MV-4-11 AML viability, CellTiter-Glo luminescence, 48 h; series mostly up to 46 µM. The procedure, abridged: (§1)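 Normalized to DMSO and empty-well controls, the luminescence data from CellTiter-Glo after 48 hr drug exposure were fitted across 11 concentrations. Reported metrics are area under the dose-response curve and its Z-transformed form.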
Background: In ATP-based viability assays light output follows the ATP content of the culture.
Consider `C[C@H]1[C@H](O)[C@@H](C)/C=C/C=C/CC/C=C/C=C/C=C/C=C/[C@H](O[C@@H]2O[C@H](C)[C@@H](O)[C@H](N)[C@@H]2O)C[C@@H]2O[C@](O)(C[C@@H](O)[C@H](O)CC[C@@H](O)C[C@@H](O)C[C@@H](O)CC(=O)O[C@H]1C)C[C@H](O)[C@H]2C(=O)O`, for which the Potency entry was “inactive”. With `C[C@@H]1O[C@@H](O[C@@H]2C=C3CC[C@@H]4[C@H](CC[C@]5(C)[C@@H](c6ccc(=O)oc6)CC[C@]45O)[C@@]3(C)CC2)[C@H](O)[C@H](O)[C@H]1O`, the Potency was 29.5 nM (active). Still for that read-out and setting: to `CO/C1=C/C(C)=C\[C@@H](C)[C@@H](O)[C@@H](C)C/C(C)=C\C=C/[C@H](OC)[C@@H]([C@@H](C)[C@@H](O)[C@H](C)[C@@]2(O)C[C@@H](O)[C@H](C)[C@@H](C(C)C)O2)OC1=O` belongs 98.6 nM (active).

On to `CCCCCCC(C)(C)c1cc(O)c2c(c1)OC(C)(C)C1CC=C(CO)C[C@H]21` (stereo partly specified), for which the Potency was 29500 nM (active). `CC(C)CC(N(C)C)C1(c2ccc(Cl)cc2)CCC1` (stereo unspecified): the Potency result was “inactive”.

Turning to `Cn1c(CCCCCCC(=O)NO)nc2cc(N(CCCl)CCCl)ccc21`, the Potency is 1480 nM (active). As to `C/C(=C\c1csc(C)n1)[C@@H]1C[C@@H]2O[C@]2(C)CCC[C@H](C)[C@H](O)[C@@H](C)C(=O)C(C)(C)[C@@H](O)CC(=O)O1`, the Potency was 9.3 nM (active).

A further experiment can be described thus: BET inhibitor-based combinations targeting novel dependencies in MECOM-rearranged (r) AML: HNT-34 cell line (AID 2202234). Note: nearly all actives have a fitted effect of over 35% in size. The conditions noted are these: HNT-34 AML viability, CellTiter-Glo luminescence, 48 h; series mostly up to 46 µM. The procedure, abridged:
as §1
`Cn1c(COP(=O)(NCCBr)NCCBr)cnc1[N+](=O)[O-]`: the Potency entry is “inactive”. Still for that read-out and setting: to `CN1C(=O)COc2c(C(=O)NC3CN4CCC3CC4)cc(Cl)cc21` (stereo unspecified) belongs “inactive”.

On to `CC(C)[C@H]1C(=O)N[C@H](CO)Cc2c[nH]c3cccc(c23)N1C`, for which the Potency is 51.2 nM (active). On the same count and under the same terms, to `CC(N[C@H]1C[C@@H]1c1ccccc1)c1ccc2c(c1)OCCO2` (stereo partly specified) belongs “inactive”. For the compound `O=C(NCCCNc1nc(Nc2ccc(N3CCOCC3)cc2)ncc1C1CC1)C1CCC1`, the Potency was 13200 nM (active). Still for that read-out and setting: the value for `CC(C)[C@]12O[C@H]1[C@@H]1O[C@@]13[C@@]1(C)CCC4=C(COC4=O)[C@@H]1C[C@@H]1O[C@@]13C2=O` was 166 nM (active); that for `Cn1c(/C=C/CO)c(CO)c2c1C(=O)C=C(N1CC1)C2=O` was “inactive”; that for `CN(C)NC(=O)CCC(=O)O` was “inactive”. Turning to `COC12C(COC(N)=O)C3=C(C(=O)C(C)=C(N)C3=O)N1CC1C2N1C` (stereo unspecified), the Potency entry was “inactive”.

`COc1cc2cc(c1Cl)N(C)C(=O)C[C@H](OC(=O)C(C)C)[C@]1(C)O[C@@H]1[C@H](C)[C@@H]1C[C@@](O)(NC(=O)O1)[C@H](OC)/C=C/C=C(\C)C2`: the Potency result is “inactive”.

`C[C@H]1[C@H](O)[C@@H](C)/C=C/C=C/CC/C=C/C=C/C=C/C=C/[C@H](O[C@@H]2O[C@H](C)[C@@H](O)[C@H](N)[C@@H]2O)C[C@@H]2O[C@](O)(C[C@@H](O)[C@H](O)CC[C@@H](O)C[C@@H](O)C[C@@H](O)CC(=O)O[C@H]1C)C[C@H](O)[C@H]2C(=O)O`: the Potency entry was “inactive”. The same measure, in the same setting: to `C[C@@H]1O[C@@H](O[C@@H]2C=C3CC[C@@H]4[C@H](CC[C@]5(C)[C@@H](c6ccc(=O)oc6)CC[C@]45O)[C@@]3(C)CC2)[C@H](O)[C@H](O)[C@H]1O` belongs 14.8 nM (active); to `c1ccc2c(CN3CCNCC3)cccc2c1`, “inactive”. Turning to `CO/C1=C/C(C)=C\[C@@H](C)[C@@H](O)[C@@H](C)C/C(C)=C\C=C/[C@H](OC)[C@@H]([C@@H](C)[C@@H](O)[C@H](C)[C@@]2(O)C[C@@H](O)[C@H](C)[C@@H](C(C)C)O2)OC1=O`, the Potency was 87.9 nM (active). Same read-out and setting: the value for `CC(C)(NC(=O)O[C@@H]1CN2CCC1CC2)c1csc(-c2ccc(F)cc2)n1` was 14800 nM (active). Turning to `CCCCCCC(C)(C)c1cc(O)c2c(c1)OC(C)(C)C1CC=C(CO)C[C@H]21` (stereo partly specified), the Potency was 14800 nM (active). The same measure, in the same setting: to `C[C@]12COC(=O)C[C@@H]1CC[C@@H]1[C@@H]2CC[C@@]2(C)[C@H]1CC[C@]2(C)O` belongs “inactive”.

In the case of `CC(C)CC(N(C)C)C1(c2ccc(Cl)cc2)CCC1` (stereo unspecified), the Potency entry is “inactive”. As to `Cn1c(CCCCCCC(=O)NO)nc2cc(N(CCCl)CCCl)ccc21`, the Potency was 2950 nM (active).

The values are drawn from PubChem BioAssay (NCATS).
